Only some compounds are listed: those with a hit (about 6% of all), similar ones and a draw of the others.
Sfp PPTase inh: blocks B. subtilis Sfp PPTase activity; Q9F4F7; Biochemical Sfp PPTase activity, qHTS; 3.5% of 310,000 active; Potency, µM, without a hit: largest response in the series, negative = inhibition, hits mostly inhibitors;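 also: the enzyme is Sfp with the accession as filed and its product quenches rhodamine fluorescence; 0% = enzyme reaction without inhibitor and -100% = no enzyme wells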
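Sfp 15 nM + cpd, 15 min RT; start w/ rhodamine-CoA 5 uM, BHQ-2-YbbR 12.5 uM (final); 50 mM Hepes pH 7.6, 10 mM MgCl2, 0.01% NP-40, 0.01% BSA; read 525/598 nm at 0 and 30 min.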
Tau fibril ThT: inhibitors of human tau fibril formation, thioflavin T binding; P10636; recombinant tau K18 P301L, heparin-induced fibrillization, ThT fluorescence; Potency, µM (highest dose often 57.4 µM), for the others: at the top dose activity, negative = inhibition, hits mostly inhibitors; 2.1% of 270,000 active; also: nearly all actives have a fitted effect of over 55% in size
Target sequence (P10636 561-689 P618L limits assumed): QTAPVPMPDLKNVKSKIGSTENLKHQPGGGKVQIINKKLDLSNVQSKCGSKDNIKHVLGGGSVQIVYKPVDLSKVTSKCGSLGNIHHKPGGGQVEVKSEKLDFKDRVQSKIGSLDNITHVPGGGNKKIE
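In this qHTS, human K18 P301L tau is incubated with compound and heparin for 6 hr at 37 C, and Thioflavin T fluorescence then reports fibril load.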
Tau FP inhib: blocks human tau fibril formation measured by polarization | 0.39% of 280,000 active | K18 P301L tau heparin fibrillization, Alexa594 FP, 6 h | P10636 | Potency, µM (series often up to 57.7 µM), without a hit: at the highest dose activity, negative = inhibition, hits mostly inhibitors | AID 1468; also: nearly all actives have a fitted effect of over 55% in size
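Human tau K18 […] P301L fragment, 15 uM unlabeled plus 0.24 uM Alexa 594-labeled tau (final), with compound and 20 uM heparin in 100 mM sodium acetate pH 7; 6 hr at 37 C, then Alexa 594 FP read.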
VDR inh: inhibitors of human vitamin D receptor; VDR-SRC2-3 peptide fluorescence polarization, 2 h; Potency, µM, for the others: max response, negative = inhibition, actives largely listed as inhibitors; 0.93% of 400,000 active; AID 504847
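Inhibition of the VDR/SRC2-3 peptide interaction is quantified by fluorescence polarization. Compounds (23 nl, pintool) incubate with the reagents for 2 hours at ambient room temperature.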
Tau fluor cs: counter-screen for tau fibril formation inhibitors; Potency, µM (titrated, usually from 57.7 µM), for the others: at the top dose activity change, negative = decrease; AID 1463; 0.93% of 280,000 active; tau K18 P301L (four-repeat tau fragment) Alexa594 fluorescence, heparin fibrillization; also: nearly all actives have a fitted effect of over 55% in size
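Human K18 P301L tau (15 uM unlabeled plus 0.24 uM Alexa 594-labeled, final) in 100 mM sodium acetate pH 7 was mixed with compound and 20 uM heparin and incubated 6 hr at 37 C.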
PLK1 PBD block: PLK1 (human) polo-box domain binding inhibition | AID 720504 | 2.8% of 360,000 active | P53350 | Plk1 PBD binding of FITC phosphopeptide, fluorescence polarization | Potency, µM, for inactives: max response, negative = inhibition, usual class: inhibitors; also: series mostly up to about 57 µM; nearly all actives have a fitted effect of over 65% in size
Target sequence (P53350 whole entry, looked up, the tested form may be a part): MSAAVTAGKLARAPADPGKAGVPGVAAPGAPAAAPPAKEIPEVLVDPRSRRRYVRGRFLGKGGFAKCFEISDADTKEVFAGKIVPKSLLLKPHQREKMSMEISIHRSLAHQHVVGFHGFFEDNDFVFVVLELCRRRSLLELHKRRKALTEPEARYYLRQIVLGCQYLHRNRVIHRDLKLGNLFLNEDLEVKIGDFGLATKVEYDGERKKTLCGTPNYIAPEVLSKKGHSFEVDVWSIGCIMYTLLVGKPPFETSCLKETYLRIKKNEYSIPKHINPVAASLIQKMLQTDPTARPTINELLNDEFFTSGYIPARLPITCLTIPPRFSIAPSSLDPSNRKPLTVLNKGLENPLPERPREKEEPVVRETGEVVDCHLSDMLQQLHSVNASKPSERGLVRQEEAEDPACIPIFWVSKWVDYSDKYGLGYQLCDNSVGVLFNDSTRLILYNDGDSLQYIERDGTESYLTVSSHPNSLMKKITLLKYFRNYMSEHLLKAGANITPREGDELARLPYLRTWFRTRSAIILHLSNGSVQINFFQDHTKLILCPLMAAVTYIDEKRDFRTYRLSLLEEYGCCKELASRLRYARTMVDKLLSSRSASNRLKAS
Starred values were filed as active, the others as inactive; ? = inconclusive; / = no result given; [ ] = another dose, or the depositor's remark. Calls follow the shape of the dose curve; as a rule, active = well fitted curve in the direction sought with a large enough effect; inconclusive = small, poorly fitted or top-dose-only effect, or another doubt; inactive = no such curve, though single readings can be large; an effect the other way counts as inactive or inconclusive. Unless noted, % is scaled to controls: 0 for no effect and ±100 for the full control effect; potency is read from the fitted curve at half-maximal effect.

SMILES	Sfp PPTase inh	Tau fibril ThT	Tau FP inhib	VDR inh	Tau fluor cs	PLK1 PBD block
Cc1ccc(/C=N/N2CCN(Cc3ccc(Cl)cc3)CC2)o1	25.1µM*	-6.9%	-1.4%	?	-3.3%	-10.2%
Cn1c(-c2nonc2N)nc2ccccc21	2.6%	/	/	1.9%	/	1.0%
COc1cc(C(O)P(=O)(OCC(C)C)OCC(C)C)cc(OC)c1OC (stereo not drawn)	6.8%	-4.1%	2.2%	-8.4%	-1.7%	11.9µM*
C=C(C)COc1ccc(-c2[nH]ncc2-c2ccccc2)c(O)c1	11.6%	-15.2%	-4.8%	-4.6%	17.8µM*[quencher]	1.3%
COc1ccc(CC(=O)Nc2ccc(S(=O)(=O)Nc3cc(C)nc(C)n3)cc2)cc1OC	/	/	/	/	/	-2.2%
CC(=O)OC(C(=O)Nc1nccs1)c1ccccc1 (stereo not drawn)	19.4%	/	/	19.5%	/	7.5%
Cc1cc(C)c(N=C2CCCN2Cc2ccccc2)c(C#N)c1	8.7%	-15.6%	0.6%	-0.1%	-7.6%	-6.4%
COc1ccc(-c2ccc(SCC(=O)NCc3ccco3)nn2)cc1OC	50.1µM*	?	?	-4.9%	-14.8%	-7.9%
CCc1nc2c(OCCn3cccc3)cccn2c1N(C)C(=O)c1ccco1	/	/	/	/	/	-4.7%
COC(=O)CCC(=O)Nc1cccc2c(NC(=O)CCC(=O)OC)cccc12	15.1%	-7.5%	8.7%	8.8%	-7.9%	-22.0%
O=[N+]([O-])c1cccc(Oc2cnccn2)c1	15.0%	/	/	-2.8%	/	-2.4%
O=C1C(Cl)=C(Nc2ccccc2)C(=O)c2ccccc21	1.2%	3.16µM*	?	3.4%	3.55µM*[quencher]	-15.0%
CCOc1ccccc1-c1ccc(C(=O)O)s1	-7.3%	-9.1%[126 µM]	-0.3%[126 µM]	?	-5.7%[126 µM]	/
O=C(NCCC(=O)N(CCc1ccccc1)Cc1ccccc1)c1ccc([N+](=O)[O-])cc1	/	/	/	-15.2%	/	-1.0%
Cc1ccc(-n2c(SCC(=O)NCC3CCCO3)nnc2-c2ccoc2C)cc1 (stereo not drawn)	15.8%	0.5%	0.0%	6.8%	-1.4%	-19.3%
COc1ccccc1/C=C/C(=O)Nc1ccc2c(c1)OCCO2	-13.6%	?	3.1%	4.0%	?	0.5%
CC(=O)c1ccc(N2CCN(S(=O)(=O)c3cccc4nsnc34)CC2)cc1	13.7%	-0.2%	-10.5%	-6.3%	2.7%	26.7µM*
CC(C)c1c(C(=O)N/N=C/c2ccc(OCc3ccc(F)cc3)cc2)nnn1-c1nonc1N	9.2%	/	/	-5.7%	/	21.2µM*
O=C(CSc1nc(-c2ccccc2)c(-c2ccccc2)[nH]1)Nc1ccc2c(c1)OCO2	-18.3%	-6.1%	5.5%	-9.3%	?	?
Cc1ccc(C(=O)Nc2nc(=O)n(C(=O)c3ccccc3Cl)s2)cc1	-14.4%	12.6µM*	?	17.8µM*	-29.0%	?
CC1CCN(C(=S)c2ccc([N+](=O)[O-])cc2)CC1	44.7µM*	?	-8.8%	?	-11.2%	23.8µM*
O=C(N/N=C/c1ccc(-c2ccccc2[N+](=O)[O-])o1)c1cccnc1	-6.0%	7.08µM*	?	?	-24.4%	?
CC1CCN(C(=O)/C(=C\c2ccco2)NC(=O)c2ccccc2)CC1	9.6%	/	/	8.0%	/	1.7%
CCC1CCCCN1S(=O)(=O)c1cc2c(cc1C)NC(=O)CO2 (stereo not drawn)	/	?	-6.2%	2.9%	-19.3%	/
CCCC(C)NC(=O)CSc1nc(-c2ccccc2)cn1N (stereo not drawn)	11.6%	-2.2%	-6.0%	-4.4%	2.1%	26.7µM*
SMILES	Sfp PPTase inh	Tau fibril ThT	Tau FP inhib	VDR inh	Tau fluor cs	PLK1 PBD block
O=C(NCCc1ccccc1)c1nnc(Cc2cccc(F)c2)o1	/	-15.4%	-4.3%	12.7%	-29.1%	/
Cc1cc(NC(=O)C(C)C)ncc1NC(=O)c1ccccn1	79.4µM*	-1.9%	6.5%	-17.0%	-1.7%	26.7µM*
Cc1ccc(NC(=O)CCC(=O)N2Cc3ccccc3Oc3ncccc32)cc1	/	1.5%	-2.3%	7.4%	-7.2%	/
CC(=O)OCC(CO)OC(C)=O (stereo not drawn) (tested in a mixture with another compound)	0.2%	/	/	-1.1%	/	/
COc1ccccc1OCC(=O)N/N=C/C=C/c1ccc([N+](=O)[O-])o1	0.3%	14.1µM*	-4.4%	-11.5%	-20.6%	-4.9%
Cc1nc2ccccn2c1-c1ccnc(=S)[nH]1	10µM*	?	?	?	-13.8%	26.7µM*
FC(F)(F)c1ccccc1NC(=S)Nn1cnnc1	20µM*	/	/	?	/	9.47µM*
Cc1cc(Cl)c2oc(C(=O)N(C)C3CCOC3)c(C)c2c1 (stereo not drawn)	-2.0%	/	/	?	/	3.36µM*
COc1cc(C(=O)NCC(c2ccc(N(C)C)cc2)N2CCc3ccccc32)cc(OC)c1OC (stereo not drawn)	/	?	-1.8%	0.5%	?	/
CC(=Nc1cc(C(=O)c2ccccc2)ccc1N)C1=C(O)CC(C)(C)CC1=O	-9.9%	?	-5.9%	-8.2%	-12.3%	29.9µM*
O=C([C@H]1O[C@@H](n2ccc(=O)[nH]c2=O)[C@H](O)[C@@H]1O)N1CCC(F)(F)CC1	/	/	/	/	/	3.6%
O=C1c2ccccc2C(=O)c2c1ccc1c(=O)n(C3CCCCC3)[nH]c21	-12.2%	?	10.4%	-13.9%	?	-9.5%
CCN1CCN(CCCOc2ccc(Cl)cc2Br)CC1	10µM*	8.5%	3.0%	2.9%	13.5%	-0.2%
COc1ccc(NC2c3ccccc3C(=O)N2Cc2ccco2)cc1OC (stereo not drawn)	-1.6%	-9.4%	8.0%	-3.4%	-1.3%	-15.2%
COc1ccc(S(=O)(=O)N(C(=O)C(C)C)c2ccc3oc(=O)sc3c2)cc1	?	?	-17.9%	79.4µM*	-23.2%	-22.8%
O=C1CS/C(=N/N=C/c2ccccc2)N1Cc1ccco1	?	-19.5%	0.4%	-8.5%	-16.5%	-11.9%
CCOC(=O)c1c(NC(C)=O)sc2c(O)cccc12	2.8%	?	9.9%	9.8%	-14.1%	0.5%
COc1ccc(S(=O)(=O)N2CCOCC2)cc1NC(=O)CSc1nc(C)c(C)c(C)n1	/	/	/	-20.2%	/	?
O=C(COc1ccccc1[N+](=O)[O-])N/N=C/C=C/c1ccco1	50.1µM*	?	-5.8%	-6.4%	-19.2%	-7.6%
O=C(COc1ccc(S(=O)(=O)NC2CCCCC2)cc1)Nc1ccc(C(F)(F)F)cc1	/	7.3%	?	-13.3%	-14.7%	/
O=S(=O)(c1ccc2nc(Nc3ccc(F)cc3)ccc2c1)N1CCCC1	/	?	-13.8%	5.8%	?	/

Screening results as filed in PubChem BioAssay.
